Laboratory results from PubChem BioAssay.
Inconclusive results are not listed. Active and inactive are the calls of the source.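 Rule for the calls, unless noted: active = viability at or under a set limit in both replicates, limit being median viability minus 3 SD (cut at about 48% in these data, passing the limit was not always enough); inconclusive = at or under the limit in just one replicate; inactive = at or above the limit in both replicates.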

Key:
[1] = Her2 expression decrease, cell viability multiplex – SKBR3 breast tumor cells, AlphaScreen, ATP viability, primary screen (AID 461;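 active = Her2 level under about 52% in both replicate screens, with viability over 70% of control, limit read from the data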;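 for Her2 level: lower value means less Her2 protein in the cells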;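 for viability: percent of carrier control wells set as 100% viability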); conditions: SKBR3 Her2 protein level, 18-24 h, measured here: SKBR3 viability, ATP luminescence, at 10 µM
[2] = molecular target: Receptor tyrosine-protein kinase erbB-2 (Homo sapiens) (UniProt P04626); assay: as above; conditions: 18-24 h, at 10 µM, stronger effect = lower value
[3] = reduced viability of SK-BR-3 breast cancer cells – cell-based, 24 h, human, pilot screen (AID 572;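 active = viability at or below 10% of carrier control in both of two separate runs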;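 note: compound exposure lasted between 18 and 24 h rather than exactly 24 h; 100% = carrier-treated control wells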); conditions: SK-BR-3 viability, CellTiter-Glo luminescence, at 10 µM, stronger effect = lower value
[4] = HUVEC growth inhibition – cell-based, human, primary screen (AID 575;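 active = viability at or below 30% in both replicate assays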;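 note: 100% = median of untreated cell wells with 0.1% DMSO on each plate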); conditions: HUVEC proliferation, CellTiter-Glo luminescence, 72 h; at 10 µM; stronger effect = lower value
[5] = H69AR cell proliferation blockers – human, duplicate replicates, primary screen (AID 580); conditions: H69AR lung tumor cells viability, ATP luminescence, 72 h; at 10 µM; stronger effect = lower value;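 note: 100% = mean luminescence of untreated wells and 0% = no signal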
[6] = MRP1 drug-resistance reversers in H69AR cells – cell-based, doxorubicin co-treatment, pilot screen (AID 601;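 active = viability loss from added drug above about 55%, and viability with drug at most 40%, in both replicates, limit read from the data, passing the limit was not always enough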); conditions: CellTiter-Glo, 72 h, at 10 µM; for differential viability (reversal): stronger effect = higher value
[7] = yeast transport mutant growth inhibition pilot in 384-well plates, post-Golgi transport modulator project (AID 636; in the data active = inhibition above about 31%); conditions: absorbance 615 nm, about 18 h, stronger effect = higher value
[8] = growth suppression of yeast trafficking mutant, preliminary HTS, modulators of trafficking downstream of Golgi apparatus project, 1536-format plate, OD 615 nm (AID 637; in the data active = inhibition above about 30%); conditions: yeast transport mutant growth, absorbance 615 nm, 18 h; stronger effect = higher value
[9] = S. cerevisiae growth inhibition in permissive medium (OD615), pilot counter-assay for S. cerevisiae lifespan shortening project, permissive growth control (AID 705;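 active = growth inhibition above 25% in both replicates, a cutoff set 3 SD above the mean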); conditions: OD615, 24 h, at 10 µM, stronger effect = higher value
[10] = S. cerevisiae growth inhibition in restrictive medium, OD615, pilot screen, restrictive growth control, yeast lifespan reduction project (AID 706;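 active = growth inhibition above a set limit, 3 SD over mean compound inhibition, in both replicates, cut at about 43% in these data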;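 note: modified DeaD lifespan yeast strain shifted to restrictive glucose medium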); conditions: OD615, 48 h, at 10 µM, stronger effect = higher value
[11] = doxorubicin toxicity protection in MRP-1 cells – H69AR cells, CellTiter-Glo, duplicate, MRP-1 activator project, pilot screen (AID 807;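 active = viability increase at or above a cutoff of the median across tested compounds plus 3 SD, cut at about 8.5% in these data, passing the limit was not always enough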;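 note: compound pretreatment 18-22 h then 72 h combined with doxorubicin; 0% = doxorubicin alone and 100% = vehicle without doxorubicin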); conditions: H69AR viability with doxorubicin, CellTiter-Glo luminescence; at 10 µM; stronger effect = higher value
[12] = viability of HCT116 without oncogenic beta-catenin – human colon tumor cells, pilot screen (AID 823;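 active = cell viability at or below a set limit in both duplicate runs, the limit being the all-compound median minus 4 SD, cut at about 23% in these data, passing the limit was not always enough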;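 note: 0% = wells killed by 20 µM Hyamine and 100% = untreated DMSO cell wells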); conditions: HCT116 beta-catenin knockout viability, CellTiter-Glo, 60 h; at 10 µM; stronger effect = lower value
[13] = viability of PTEN-null HCT116 cells – cell-based, HCT116 clonal line, CellTiter-Glo, pilot screen (AID 824;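 active = viability at or below 27.92% in each of two runs, the all-compound median minus 4 SD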;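 note: 0% = 20 µM Hyamine control and 100% = vehicle cell control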); conditions: HCT116 PTEN-deleted viability, 60 h, at 10 µM, stronger effect = lower value
[14] = RAM pathway blockade in budding yeast – dse1pr::URA3 reporter, 5-FOA selection, pilot screen (AID 869;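 active = inhibition over a set limit, the all-compound mean plus 3 SD, in both replicate runs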;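 note: 0% = DMSO wells with no growth and 100% = 10 µM 1-NA-PP1 with full growth; RAM network block rescues cells from 5-FOA so hits raise OD615 growth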); conditions: S. cerevisiae dse1pr::URA3 5-FOA growth, OD615, 2 d; at 10 µM; stronger effect = higher value; strain carries analog-sensitive mutant Cbk1 kinase
[15] = RAM signaling pathway blockade in yeast – S. cerevisiae, Pdr1DBD-CYC8 efflux-inhibited sensitized strain, primary screen (AID 1298;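 active = RAM network inhibition above 8.4% in each of two replicates, 3 SD over the compound average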;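 note: 0% = DMSO untreated cells without growth and 100% = 10 µM 1-NA-PP1 full growth; higher means more yeast growth rescued from 5-FOA killing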); conditions: S. cerevisiae cbk1-as DSE1-URA3 strain, 5-FOA growth OD615, 2 d; at 50 µM; stronger effect = higher value
[16] = H69AR cells + 2 uM doxorubicin, measured here: viability with 2 uM doxorubicin, stronger effect = lower value
[17] = H69AR cells, compound alone cytotoxicity

Chain of Receptor tyrosine-protein kinase erbB-2 (Homo sapiens) (P04626 whole entry, looked up): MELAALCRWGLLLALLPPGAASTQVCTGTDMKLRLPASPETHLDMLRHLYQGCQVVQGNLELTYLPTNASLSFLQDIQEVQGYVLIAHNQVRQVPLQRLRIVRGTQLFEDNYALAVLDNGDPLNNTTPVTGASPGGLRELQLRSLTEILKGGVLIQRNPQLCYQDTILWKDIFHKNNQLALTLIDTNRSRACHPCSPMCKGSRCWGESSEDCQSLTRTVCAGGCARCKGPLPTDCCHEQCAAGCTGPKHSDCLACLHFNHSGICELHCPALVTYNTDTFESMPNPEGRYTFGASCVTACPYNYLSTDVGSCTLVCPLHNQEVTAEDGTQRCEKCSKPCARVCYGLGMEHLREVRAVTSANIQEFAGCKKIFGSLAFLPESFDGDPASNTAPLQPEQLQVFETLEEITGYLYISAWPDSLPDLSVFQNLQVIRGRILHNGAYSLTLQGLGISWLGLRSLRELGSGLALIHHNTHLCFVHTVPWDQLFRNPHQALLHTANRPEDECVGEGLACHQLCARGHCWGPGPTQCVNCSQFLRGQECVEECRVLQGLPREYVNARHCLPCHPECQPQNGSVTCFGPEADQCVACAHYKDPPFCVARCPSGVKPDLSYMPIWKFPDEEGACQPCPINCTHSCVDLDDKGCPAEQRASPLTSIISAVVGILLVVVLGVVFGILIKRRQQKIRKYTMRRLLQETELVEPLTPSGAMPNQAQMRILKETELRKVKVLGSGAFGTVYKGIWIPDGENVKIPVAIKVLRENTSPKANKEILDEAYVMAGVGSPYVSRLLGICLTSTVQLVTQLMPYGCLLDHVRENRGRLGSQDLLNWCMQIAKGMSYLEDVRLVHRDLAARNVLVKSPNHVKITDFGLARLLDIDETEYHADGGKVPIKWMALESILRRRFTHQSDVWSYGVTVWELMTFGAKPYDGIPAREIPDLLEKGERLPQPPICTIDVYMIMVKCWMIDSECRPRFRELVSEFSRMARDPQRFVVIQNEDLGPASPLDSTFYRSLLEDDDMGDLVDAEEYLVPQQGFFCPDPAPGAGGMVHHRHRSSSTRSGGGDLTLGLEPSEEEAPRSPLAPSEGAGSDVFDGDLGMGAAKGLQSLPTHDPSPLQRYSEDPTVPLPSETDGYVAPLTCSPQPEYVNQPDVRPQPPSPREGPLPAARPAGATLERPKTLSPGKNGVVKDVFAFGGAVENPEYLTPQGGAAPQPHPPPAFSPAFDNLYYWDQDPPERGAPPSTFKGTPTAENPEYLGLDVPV

N#C/C(C(=O)N1CCOCC1)=C1/SC=C(c2ccccc2)N1c1ccccc1
inactive: Her2 level [2] 92% | viability [3] 102% | viability [4] 107% | viability [5] 96.1% | differential viability (reversal) ([6]; H69AR cells + 2 uM doxorubicin) 4.83% | inhibition [7] -7.57% | inhibition [8] 1.67% | growth inhibition [9] -1.56% | growth inhibition [10] -17.9% | viability increase [11] -1.27% | viability [12] 96.6% | viability [13] 95% | inhibition [14] 2.57% | RAM network inhibition [15] 1.55%
102%: viability [1]
96.1%: viability [6, 17]
91.3%: viability [6, 16]

COC(=O)COc1cccc(NC(=O)COc2ccccc2)c1
93.2%: viability [6, 16]
99.5%: viability [1]
inactive: Her2 level [2] 122% | viability [3] 99.5% | viability [4] 90.7% | viability [5] 96.5% | differential viability (reversal) ([6]; H69AR cells + 2 uM doxorubicin) 3.21% | inhibition [7] -0.13% | inhibition [8] -7.33% | growth inhibition [9] -12.5% | growth inhibition [10] 3.51% | viability increase [11] -0.74% | viability [12] 97.2% | viability [13] 93.7% | inhibition [14] 1.66% | RAM network inhibition [15] 2.45%
96.5%: viability [6, 17]

CN1CCc2c(sc3c2C(=O)NC(c2cccc(OC(=O)c4cccs4)c2)N3)C1 (stereo not given)
81.5%: viability [1]
inactive: Her2 level [2] 78.5% | viability [3] 81.5% | viability [4] 68% | viability [5] 85.6% | differential viability (reversal) ([6]; H69AR cells + 2 uM doxorubicin) -8.95% | inhibition [7] -5.07% | inhibition [8] 7.5% | growth inhibition [9] 8.64% | growth inhibition [10] 11.5% | viability increase [11] -4.85% | viability [12] 96.3% | viability [13] 93.8% | inhibition [14] 0.215% | RAM network inhibition [15] 4.47%
94.6%: viability [6, 16]
85.6%: viability [6, 17]

Cn1c(NC(=O)c2ccccc2NC(=O)C(C)(C)C)nc2ccccc21
inactive: Her2 level [2] 116% | viability [3] 95% | viability [4] 62.8% | viability [5] 60.6% | differential viability (reversal) ([6]; H69AR cells + 2 uM doxorubicin) -16.9% | inhibition [7] -1.73% | inhibition [8] 2.33% | growth inhibition [9] 3.42% | growth inhibition [10] 8.1% | viability increase [11] -2.36% | viability [12] 47.1% | viability [13] 55.1% | inhibition [14] -0.01% | RAM network inhibition [15] 1.74%
60.6%: viability [6, 17]
95%: viability [1]
77.5%: viability [6, 16]

COc1cccc2cc(C(=O)N3CCN(c4ccc(C)cc4C)CC3)c(=O)oc12
88.5%: viability [6, 16]
116%: viability [1]
96.5%: viability [6, 17]
inactive: Her2 level [2] 110% | viability [3] 116% | viability [4] 93.7% | viability [5] 96.5% | differential viability (reversal) ([6]; H69AR cells + 2 uM doxorubicin) 7.98% | inhibition [7] -3.6% | inhibition [8] -6.67% | growth inhibition [9] -7.67% | growth inhibition [10] 5.05% | viability increase [11] -2.99% | viability [12] 85.3% | viability [13] 74.3% | inhibition [14] -0.005% | RAM network inhibition [15] 1.18%

COc1ccc(C)cc1NC(=O)C1CCN(S(=O)(=O)c2cccc3cccnc23)CC1
80.5%: viability [1]
inactive: Her2 level [2] 94.5% | viability [3] 80.5% | viability [4] 102% | viability [5] 90.9% | differential viability (reversal) ([6]; H69AR cells + 2 uM doxorubicin) 4.79% | inhibition [7] -5.33% | inhibition [8] -1.48% | growth inhibition [9] -0.795% | growth inhibition [10] -2.36% | viability increase [11] -2.44% | viability [12] 95.3% | viability [13] 86% | inhibition [14] 1.77% | RAM network inhibition [15] 4.45%
90.9%: viability [6, 17]
86.1%: viability [6, 16]

CCN(C(=O)c1cc(Cl)ccc1OC)c1ccccc1
101%: viability [6, 16]
103%: viability [6, 17]
inactive: Her2 level [2] 110% | viability [3] 91.5% | viability [4] 95.6% | viability [5] 103% | differential viability (reversal) ([6]; H69AR cells + 2 uM doxorubicin) 2.06% | inhibition [7] 1.04% | inhibition [8] -10.3% | growth inhibition [9] -16.1% | growth inhibition [10] -19.6% | viability increase [11] -2.05% | viability [12] 89.5% | viability [13] 90% | inhibition [14] 2.85% | RAM network inhibition [15] 3.26%
91.5%: viability [1]

CCOc1cccc(-c2nnc3n2N=C(c2cc(OC)ccc2OC)CS3)c1
13.5%: viability [6, 17]
active: viability [5] 13.5% | growth inhibition [10] 50.3% | viability [12] 19.4% | viability [13] 21.2%
104%: viability [1]
inactive: Her2 level [2] 83.5% | viability [3] 104% | viability [4] 42.4% | differential viability (reversal) ([6]; H69AR cells + 2 uM doxorubicin) -60.8% | inhibition [7] -5.87% | inhibition [8] 1.75% | growth inhibition [9] 16.2% | viability increase [11] -3.98% | inhibition [14] 1.96% | RAM network inhibition [15] 6.09%
74.2%: viability [6, 16]

CC1=C(C(N)=O)C(c2ccncc2)n2nc(-c3ccccc3Cl)nc2N1 (stereo not given)
100%: viability [6, 17]
96%: viability [1]
inactive: Her2 level [2] 96.5% | viability [3] 96% | viability [4] 90.1% | viability [5] 100% | differential viability (reversal) ([6]; H69AR cells + 2 uM doxorubicin) 13.3% | inhibition [7] 0.53% | inhibition [8] -3.11% | growth inhibition [9] -8.2% | growth inhibition [10] 6.52% | viability increase [11] -0.22% | viability [12] 94% | viability [13] 98.8% | inhibition [14] 1.56% | RAM network inhibition [15] -0.11%
86.9%: viability [6, 16]

CCc1cccc(NC(=O)CCc2nc(-c3cccs3)no2)c1
inactive: Her2 level [2] 107% | viability [3] 108% | viability [4] 95.4% | viability [5] 101% | differential viability (reversal) ([6]; H69AR cells + 2 uM doxorubicin) 15.6% | inhibition [7] -3.47% | inhibition [8] -0.98% | growth inhibition [9] -1.88% | growth inhibition [10] -1.74% | viability increase [11] -1.34% | viability [12] 95.6% | viability [13] 97.6% | inhibition [14] 0.515% | RAM network inhibition [15] -1.4%
85.1%: viability [6, 16]
101%: viability [6, 17]
108%: viability [1]
